In PubChem BioAssay (NCATS):
Several values for one entry are separate records, joined by “and”; a condition that tells them apart may be missing. Identical values can stand only once. Inconclusive results are not listed. A call without a number means that no potency is given here. Activity calls are given as the source filed them. Calls follow the shape of the dose curve; as a rule, active = well fitted cell-killing curve with a large enough effect; inconclusive = small, poorly fitted or top-dose-only effect; inactive = no such curve, though single readings can be large or run the other way.
Potency is read from the fitted curve at half-maximal effect.

Assay: qHTS of pediatric cancer cell lines to identify multiple opportunities for drug repurposing: Primary screen for A673 cells (AID 1347092); also: nearly all actives have a fitted effect of over 45% in size
Details: A673 Ewing sarcoma viability, CellTiter-Glo ATP luminescence, 48 h; series mostly up to 46 µM
From the text: Drug repurposing or repositioning has been offered as a strategy for drug development in oncology programs. This approach has special potential for childhood cancers and other rare or orphan diseases, where the expected return on new drug development has been a disincentive to pharmaceuticals. […] In this project we exploit the poly-pharmacology of drugs to discover new indications via phenotypic screening of a panel of 19 well-characterized cell lines derived from solid tumors seen in children and adolescents. The goal is to identify approved drugs with previously unrecognized anticancer properties that has the potential to reveal new mechanisms and biological processes involved in carcinogenesis or drug resistance. We employed a titration-based paradigm (quantitative high-throughput screening or qHTS), where all compounds were tested at multiple concentrations for their effect on cell viability. Concentration-response curves (CRCs) were derived directly from the primary screen, and both potency and efficacy values were used to identify compounds with robust bioactivity profiles. We screened the NIH Chemical Genomics Center (NCGC) Pharmaceutical Collection (NPC) and Mechanism Interrogation Plate (MIPE) small molecule collections of approved and investigational compounds against these cell lines; and measured metabolically active cells after 48 hours of compound treatment as a proxy for cell viability. […] Assay Submitter: Nathalia J. Martinez, National Center for Advancing Translational Sciences, National Institutes of Health, Rockville, MD, USA; email: natalia.martinez@nih.gov. Shen, M et al. Quantitative high-throughput phenotypic screening of pediatric cancer cell lines identifies multiple opportunities for drug repurposing. Oncotarget 2017 Dec 19;9(4):4758-4772. PMID 29435139.
The cells were obtained from University of North Carolina (UNC), Pediatric Preclinical Testing Program (PPT), and Coriell Institute (CI). qHTS cell viability assay: Cells were assayed in growth media at a density of 500-1,000 cells/well. Five microliters of cells were dispensed into 1,536-well, white, solid-bottom, TC-treated plates (Greiner Bio One) using a multidrop dispenser and incubated at 37 degrees C, 5% CO2, under a humidified atmosphere for 5 hours. Twenty-three nanoliters of compounds and controls (neutral control DMSO or positive control bortezomib at final concentration of 2.3 uM) were subsequently transferred by Kalypsys pintool. For primary screens, the MIPE collection was tested at 11-point dilutions (final concentrations range from 0.78 nM to 46 µM) and the NPC collection at 8-point dilutions (final concentrations range from 0.59 nM to 46 µM). Compounds tested in follow-up screens were assayed at 11-point dilutions. Cells were incubated for 48 hours, followed by addition of 3 uL of CellTiter-Glo (Promega). After a 15min incubation at room temperature, samples were analyzed for luminescence intensity using a ViewLux High-throughput CCD imager equipped with clear filters.
In the case of O=c1n(CCCN2CCN(c3cccc(Cl)c3)CC2)nc2ccccn12, the Potency was “inactive”. In the case of CCC(=O)N[C@H]1CC[C@H](C(=O)N(C)c2ccc(-c3nc4ccccc4o3)cc2)C1, the Potency was 3.72 µM (active). For COc1ccc(CC2=NN3C([C@@H](CCc4ccccc4)[C@@H](C)O)=NC(C)C3C(=O)N2)cc1OC (stereo not given in full), the Potency was “inactive”. With Cc1c(CCOc2ccc(C(=O)O)cc2)c2cc(Cl)ccc2n1C(c1ccccc1)c1ccccc1 the Potency was 18.7 µM (active). For CC1(C)SCCN(S(=O)(=O)c2ccc(OCC#CCO)cc2)[C@@H]1C(=O)NO, the Potency was “inactive”. For S=C(NCc1ccc2c(c1)OCO2)N1CCN(c2ncnc3c2oc2ccccc23)CC1, the Potency was 1.71 µM (active). For CCCS(=O)(=O)Nc1ccc(F)c(C(=O)c2c[nH]c3ncc(-c4ccc(Cl)cc4)cc23)c1F, the Potency was 9.35 µM (active). In the case of O=C(O)CCc1ccc(NCc2cccc(Oc3ccccc3)c2)cc1, the Potency was “inactive”. With COc1cc2c(cc1OC)CN(CCc1ccc(NC(=O)c3cccc4c(=O)c5cccc(OC)c5[nH]c34)cc1)CC2 the Potency was 4.69 µM (active). With COc1c(Cl)cc2c([nH]c3cnccc32)c1NC(=O)c1cccnc1C the Potency was 0.469 µM (active). With CCn1cc(C(=O)O)c(=O)c2cc(F)c(N3CCNC(C)C3)c(F)c21 (stereo not given) the Potency was “inactive”. In the case of CCCc1nn(C)c2c(=O)[nH]c(-c3cc(S(=O)(=O)N4CCN(C)CC4)ccc3OCC)nc12, the Potency was “inactive”. With O=C1[C@H](Cc2ccc(O)cc2)N2C(=O)CCN(C(=O)NCc3ccccc3)[C@H]2CN1Cc1cccc2ccccc12 the Potency was 11.8 µM (active). In the case of Cn1cnc2c(F)c(Nc3ccc(Br)cc3Cl)c(C(=O)NOCCO)cc21, the Potency was 2.35 µM (active). With C[C@H](NC(=O)Cc1cc(F)cc(F)c1)C(=O)N[C@@H]1C(=O)N(C)c2ccccc2-c2ccccc21 the Potency was 7.43 µM (active). With NS(=O)(=O)c1cc2c(cc1Cl)NC=NS2(=O)=O the Potency was “inactive”. In the case of Fc1ccc(Cl)cc1-c1nc(Nc2ccncc2)c2nccnc2n1, the Potency was “inactive”. For CNC[C@H](O)c1cccc(O)c1, the Potency was “inactive”. In the case of COc1nc(-c2ccc3c(c2)OCO3)n(-c2ccc(NC(=O)CSc3ccccc3)cc2)n1, the Potency was “inactive”. With Cc1cc(SCc2sc(-c3ccc(C(F)(F)F)cc3)nc2C)ccc1OCC(=O)O the Potency was “inactive”. With CCC(C)N(C)C(=O)c1cc2ccccc2c(-c2ccccc2Cl)n1 (stereo not given) the Potency was “inactive”. For CC(C=CC1=C(C)CCCC1(C)C)=CC=CC(C)=CC(=O)O, the Potency was 14.8 µM (active) and 296 nM (active). With CCc1cncnc1N1CCN(Cc2nc3ccc(C(F)(F)F)cc3[nH]2)CC1 the Potency was 29.6 µM (active). For CN(C)c1ccc(Nc2nc(N)n(C(=O)c3c(F)cccc3F)n2)cc1, the Potency was 2.35 µM (active). In the case of COc1cc(Nc2ncc3c(n2)-c2ccc(Cl)cc2C(c2c(F)cccc2OC)=NC3)ccc1C(=O)O, the Potency was “inactive”. For O=C(Nc1cccnc1)N1CCC(Cc2cccc(Oc3ccc(C(F)(F)F)cn3)c2)CC1, the Potency was 11.8 µM (active). For COc1ccc2c3n(c(=NC(=O)c4cccnc4)nc2c1OC)CCN3, the Potency was 0.743 µM (active). In the case of OC[C@H](Cc1ccccc1)Nc1nc(Oc2ccc3c(c2)CCC3)nc2c1ncn2Cc1ccc(-c2ccccc2)cc1, the Potency was “inactive”. With OCCn1cc(-c2cnc3nnn(Cc4ccc5ncccc5c4)c3n2)cn1 the Potency was “inactive”. In the case of C[C@]1(c2nc3c(C(N)=O)cccc3[nH]2)CCCN1, the Potency was 14.8 µM (active). With Cc1[nH]c(=O)c(C#N)cc1-c1ccncc1 the Potency was “inactive”. For O=c1[nH]cnc2[nH]ncc12, the Potency was “inactive”. With NC(=O)c1ccc(I)c([N+](=O)[O-])c1 the Potency was 18.7 µM (active). With O=C(C1CC1)N1CC[C@@H](Cn2c(-c3ccc(-c4ccc5occc5c4)cc3)nc3cnccc32)C1 the Potency was “inactive”. With COc1cc2nccc(Oc3ccc(NC(=O)NC4CC4)c(Cl)c3)c2cc1C(N)=O the Potency was 0.469 µM (active). With CCC(C)(C)C(=O)O[C@H]1C[C@@H](C)C=C2C=C[C@H](C)[C@H](CC[C@@H]3C[C@@H](O)CC(=O)O3)[C@H]21 the Potency was 10.6 µM (active). For O=C(c1cc(Cc2n[nH]c(=O)c3ccccc23)ccc1F)N1CCN(C(=O)C2CC2)CC1, the Potency was 5.9 µM (active). In the case of Cc1cnc(NC(=O)C2=C(O)c3ccccc3S(=O)(=O)N2C)s1, the Potency was “inactive”. With CCc1ccc(CCOc2ccc(CC3SC(=O)NC3=O)cc2)nc1 (stereo not given) the Potency was “inactive”. With COCCNCCCn1c(C(=O)CF)c(-c2ccc(C)cc2)c2c(N)ncnc21 the Potency was 23.5 µM (active).
